Compounds without any hit were thinned out: in the full panel of roughly 79,000, 15% have a hit. A number with no mark means an inactive call. Activity calls are given as the source filed them. Rule as the data show it: active = growth inhibition above about 70%; inactive = the rest.

One assay is described as follows: NCI Yeast Anticancer Drug Screen. Data for the mlh1 rad18 strain (AID 175). To be noted: S. cerevisiae mlh1 rad18 strain growth inhibition; at 5.0 µM (retest, dose inferred, filed as 0.5); stronger effect = higher value. The method in brief:
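Read-out is yeast growth inhibition, calculated against vehicle-only controls. The compound was applied to a strain engineered with DNA damage repair alterations.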
Regarding `CCc1ccc(/C(C)=N/NC(N)=S)cc1`, the growth inhibition is -2%.
On the same count and under the same terms, in the case of `CC(C)/C=C1\CCOC1=O` it was 0%; in that of `COc1c(C(=O)/C(=N/Nc2ccccc2)C(C)=O)c(O)c(OC)c2occc12`, 2%.
Take `COc1ccc(CC/C(=N/O)c2ccccc2)cc1`: the growth inhibition was -9%.
The same measure, in the same setting: the value for `CCOC(=O)C1(C#N)C(c2ccccc2)C1(C#N)C#N` (stereo not given) was 42%; that for `COc1ccc(OC)c(/C=C/NC=O)c1` was 5%.
On to `CC(=O)Oc1ccc(-c2ccc(Br)cc2)cc1`, for which the growth inhibition is -7%.
For the compound `COC(=O)/C(C#N)=C/c1cc(OC)c(O)cc1Br`, the growth inhibition was 54%.
Still for that read-out and setting: in the case of `CCC(C1SC(=S)NC1=O)C1SC(=S)NC1=O` (stereo not given) it was -1%; in that of `CCC(C)c1ccc(O)c(C(C)c2ccccc2)c1` (stereo not given), 40%.
The same measure, in the same setting: in the case of `C/C(=N\NC(=S)N1CCN(c2ccccc2)CC1)c1nccs1` it was 34%; in that of `COc1ccc2c(C(=O)c3ccccc3)c3[n+](cc2c1OC)CCc1cc2c(cc1-3)OCO2`, -2%; in that of `Cc1cccc(C[N+](C)(C)CCCO)c1C`, 0%.
Still for that read-out and setting: in the case of `c1ccc(N=C2SC3=NCCN3C2=Nc2ccccc2)cc1` it was 13%; in that of `Cc1ccc(SCc2ccccc2Cl)nn1`, -1%.
`CCCc1cc(=O)oc2c3c(c4c(c12)OC(C)(C)CC4)O[C@H](C)[C@H](C)C3=O`: the growth inhibition was -5%.
For the compound `CC1(C)COC(c2cccc(C(O)c3ccc(Cl)cc3)c2)=N1` (stereo not given), the growth inhibition is 26%.
The same measure, in the same setting: the value for `CCOC(=O)c1cc(NC(=O)c2cc(NC(=O)c3cc(NC(=O)c4c(-c5ccccc5)noc4C)cn3C)cn2C)cn1C` was 0%.
Consider `O=C(N/N=C/c1ccccc1O)c1ccccc1-n1cccc1`, for which the growth inhibition was 59%.
Take `O=C1CN(CCN2CCOCC2)CC(=O)N2Cc3ccccc3CN12`: the growth inhibition is 29%.
For the compound `CCC[CH2][Sn]([CH2]CCC)([NH]c1ncnc2[nH]cnc12)[NH]c1ncnc2[nH]cnc12`, the growth inhibition was 20%.
As for `Oc1ccc(Br)cc1C=Nc1c(NC2CCCCC2)oc2ccc(Br)cc12`, the growth inhibition was -4%.
The same measure, in the same setting: the value for `Cc1cc2c(C(C)C)c(O)c(O)c3coc(/c1=c1/c(C)cc4c(C(C)C)c(=O)c(=O)c5coc1c45)c32` was 29%; that for `O=C1c2ccccc2C(=O)N1/N=C\c1ccccc1[N+](=O)[O-]` was -3%; that for `O[C@H](CNCCS)[C@@H](O)CNCCS` was -5%.
Same read-out and setting: in the case of `C[C@]12CC[C@H](O)CC1=CC[C@@H]1C2CC[C@]2(C)C(=O)N(N)C(=O)CC12` (stereo not given in full) it was -11%; in that of `O=C(C(/C=N/C(=S)NCc1ccccc1)=C(/O)c1ccccc1)c1ccccc1`, 12%; in that of `C=CC1(c2ccc(-c3ccccc3)cc2)OCCO1`, -17%.
In the case of `C=C1CC(COc2ccc3c(C)cc(=O)oc3c2)(c2ccccc2)OC1=O` (stereo not given), the growth inhibition was -10%.
Same read-out and setting: in the case of `CN(C)CCCNc1c2ccccc2nc2ccc([N+](=O)[O-])cc12` it was 31%; in that of `CN1CCC(OC(=O)c2ccc3ncccc3c2)CC1`, -7%; in that of `COc1ccc(/C=C2/C(=O)N(C(=O)c3ccccc3O)N=C2C)cc1OC`, 15%.
On the same count and under the same terms, the value for `CC1([N+](=O)[O-])C(=O)C2(N3CCOCC3)CCCC2C1c1ccccc1` (stereo not given) was 10%.
The same measure, in the same setting: in the case of `COc1ccc(C2=C(Cl)C(=O)N(c3ccc(C)cc3)C(=O)C2(Cl)Cl)cc1` it was 12%.
Take `COc1ccnc(-c2cc(OC)cc(/C(N)=N/O)n2)c1`: the growth inhibition is -4%.
Still for that read-out and setting: in the case of `Nc1ccccc1CCc1ccccc1` it was 28%; in that of `COC(=O)c1ccc(OCCC(=O)CCl)cc1`, 2%.
The same measure, in the same setting: the value for `CCCCCCCCCCCCS(=O)(=O)CC(Br)C(=O)c1ccco1` (stereo not given) was 68%.
Same read-out and setting: the value for `FC(F)(F)C(F)(F)C1(F)C(F)(F)C(F)(F)C(F)(F)C(F)(F)C1(F)F` was 2%; that for `O=C(O)C(O)C(O)C(O)C(O)CO.[Ag]` (stereo not given) was 99% (active).

Staying with this assay, now noted: S. cerevisiae mlh1 rad18 strain growth inhibition; at 50.0 µM (retest, dose inferred, filed as 5.0); stronger effect = higher value.
Turning to `CCc1ccc(/C(C)=N/NC(N)=S)cc1`, the growth inhibition is 93% (active).
Still for that read-out and setting: the value for `CC(C)/C=C1\CCOC1=O` was 6%; that for `COc1c(C(=O)/C(=N/Nc2ccccc2)C(C)=O)c(O)c(OC)c2occc12` was 90% (active).
Turning to `COc1ccc(CC/C(=N/O)c2ccccc2)cc1`, the growth inhibition is 96% (active).
Turning to `CCOC(=O)C1(C#N)C(c2ccccc2)C1(C#N)C#N` (stereo not given), the growth inhibition is 98% (active).
The same measure, in the same setting: the value for `COc1ccc(OC)c(/C=C/NC=O)c1` was -24%; that for `CC(=O)Oc1ccc(-c2ccc(Br)cc2)cc1` was 94% (active).
Still for that read-out and setting: in the case of `COC(=O)/C(C#N)=C/c1cc(OC)c(O)cc1Br` it was 76% (active); in that of `CCC(C1SC(=S)NC1=O)C1SC(=S)NC1=O` (stereo not given), 35%; in that of `CCC(C)c1ccc(O)c(C(C)c2ccccc2)c1` (stereo not given), 61%.
`C/C(=N\NC(=S)N1CCN(c2ccccc2)CC1)c1nccs1`: the growth inhibition is 97% (active).
Still for that read-out and setting: the value for `COc1ccc2c(C(=O)c3ccccc3)c3[n+](cc2c1OC)CCc1cc2c(cc1-3)OCO2` was 24%; that for `Cc1cccc(C[N+](C)(C)CCCO)c1C` was -3%.
On to `c1ccc(N=C2SC3=NCCN3C2=Nc2ccccc2)cc1`, for which the growth inhibition is 78% (active).
The same measure, in the same setting: in the case of `Cc1ccc(SCc2ccccc2Cl)nn1` it was 19%; in that of `CCCc1cc(=O)oc2c3c(c4c(c12)OC(C)(C)CC4)O[C@H](C)[C@H](C)C3=O`, 99% (active); in that of `CC1(C)COC(c2cccc(C(O)c3ccc(Cl)cc3)c2)=N1` (stereo not given), 99% (active).
Same read-out and setting: in the case of `CCOC(=O)c1cc(NC(=O)c2cc(NC(=O)c3cc(NC(=O)c4c(-c5ccccc5)noc4C)cn3C)cn2C)cn1C` it was 67%; in that of `O=C(N/N=C/c1ccccc1O)c1ccccc1-n1cccc1`, 74% (active).
On the same count and under the same terms, in the case of `O=C1CN(CCN2CCOCC2)CC(=O)N2Cc3ccccc3CN12` it was 64%.
Regarding `CCC[CH2][Sn]([CH2]CCC)([NH]c1ncnc2[nH]cnc12)[NH]c1ncnc2[nH]cnc12`, the growth inhibition was 98% (active).
The same measure, in the same setting: the value for `Oc1ccc(Br)cc1C=Nc1c(NC2CCCCC2)oc2ccc(Br)cc12` was 29%; that for `Cc1cc2c(C(C)C)c(O)c(O)c3coc(/c1=c1/c(C)cc4c(C(C)C)c(=O)c(=O)c5coc1c45)c32` was 98% (active); that for `O=C1c2ccccc2C(=O)N1/N=C\c1ccccc1[N+](=O)[O-]` was 93% (active).
The same measure, in the same setting: in the case of `O[C@H](CNCCS)[C@@H](O)CNCCS` it was 3%; in that of `C[C@]12CC[C@H](O)CC1=CC[C@@H]1C2CC[C@]2(C)C(=O)N(N)C(=O)CC12` (stereo not given in full), 91% (active); in that of `O=C(C(/C=N/C(=S)NCc1ccccc1)=C(/O)c1ccccc1)c1ccccc1`, 71% (active).
Turning to `C=CC1(c2ccc(-c3ccccc3)cc2)OCCO1`, the growth inhibition is 0%.
Regarding `C=C1CC(COc2ccc3c(C)cc(=O)oc3c2)(c2ccccc2)OC1=O` (stereo not given), the growth inhibition is 22%.
Same read-out and setting: in the case of `CN(C)CCCNc1c2ccccc2nc2ccc([N+](=O)[O-])cc12` it was 84% (active); in that of `CN1CCC(OC(=O)c2ccc3ncccc3c2)CC1`, 7%; in that of `COc1ccc(/C=C2/C(=O)N(C(=O)c3ccccc3O)N=C2C)cc1OC`, 79% (active).
Same read-out and setting: in the case of `CC1([N+](=O)[O-])C(=O)C2(N3CCOCC3)CCCC2C1c1ccccc1` (stereo not given) it was 96% (active); in that of `COc1ccc(C2=C(Cl)C(=O)N(c3ccc(C)cc3)C(=O)C2(Cl)Cl)cc1`, 33%.
In the case of `COc1ccnc(-c2cc(OC)cc(/C(N)=N/O)n2)c1`, the growth inhibition was 77% (active).
Turning to `Nc1ccccc1CCc1ccccc1`, the growth inhibition is 91% (active).
Still for that read-out and setting: the value for `COC(=O)c1ccc(OCCC(=O)CCl)cc1` was 72% (active); that for `CCCCCCCCCCCCS(=O)(=O)CC(Br)C(=O)c1ccco1` (stereo not given) was 93% (active); that for `FC(F)(F)C(F)(F)C1(F)C(F)(F)C(F)(F)C(F)(F)C(F)(F)C1(F)F` was -2%.
On the same count and under the same terms, in the case of `O=C(O)C(O)C(O)C(O)C(O)CO.[Ag]` (stereo not given) it was 98% (active).

These data come from PubChem BioAssay (NCI).
